PubChem BioAssay (Tox21)
Values joined by “and” are separate entries in the source; they are usually repeats but may differ in a detail not shown here. Identical values can stand only once. Inconclusive results are not listed. Where a call stands in place of a potency, no number is given. A structure can be active in one record and inactive in another. Active and inactive are the calls of the source. Unless noted, calls follow the shape of the dose curve; as a rule, active = well fitted curve in the direction sought with a large enough effect in the repeat runs; inconclusive = weak or mixed curves; inactive = no such curve, though single readings can be large; an effect the other way counts as inactive or inconclusive.

Key:
[1] = qHTS assay to identify small molecule antagonists of the estrogen related receptor (ERR) signaling pathway from Tox21 library - cell viability counter screen (AID 1224834); also: nearly all actives have a fitted effect of over 30% in size; also: potency is read from the fitted curve at half-maximal effect
How it was run: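 Multiplexed viability counter screen in ERR cells: 17.5 h compound exposure at 37 C, CellTiter-Fluor added, 30 min at 37 C/5% CO2, fluorescence read.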

[2] = biological target: Luciferin 4-monooxygenase (Photinus pyralis) (UniProt P08659); experiment: qHTS assay to identify small molecule inhibitors of firefly luciferase (AID 1224835); also: nearly all actives have a fitted effect of over 25% in size
Chain of Luciferin 4-monooxygenase (Photinus pyralis) (P08659 whole entry, looked up): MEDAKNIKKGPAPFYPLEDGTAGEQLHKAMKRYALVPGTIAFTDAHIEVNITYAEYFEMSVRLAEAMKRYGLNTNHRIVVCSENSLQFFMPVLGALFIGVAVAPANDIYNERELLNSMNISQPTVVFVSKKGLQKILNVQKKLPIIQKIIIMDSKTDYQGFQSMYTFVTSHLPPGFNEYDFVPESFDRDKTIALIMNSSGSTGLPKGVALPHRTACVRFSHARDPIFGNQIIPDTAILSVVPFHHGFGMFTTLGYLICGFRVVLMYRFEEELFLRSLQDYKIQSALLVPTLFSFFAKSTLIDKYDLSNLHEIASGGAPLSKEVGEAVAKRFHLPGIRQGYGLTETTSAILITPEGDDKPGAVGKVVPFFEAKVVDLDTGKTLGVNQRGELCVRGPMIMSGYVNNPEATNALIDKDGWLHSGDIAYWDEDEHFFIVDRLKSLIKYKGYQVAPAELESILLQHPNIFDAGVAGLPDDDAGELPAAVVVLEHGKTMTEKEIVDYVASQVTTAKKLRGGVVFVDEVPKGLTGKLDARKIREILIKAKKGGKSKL
How it was run: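 Biochemical qHTS: compounds run as interplate titrations against purified firefly enzyme, with D-luciferin and ATP each at its KM concentration. Light output recorded by CCD imaging.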

[3] = qHTS assay to identify small molecule agonists of the constitutive androstane receptor (CAR) signaling pathway - cell viability counter screen (AID 1224836); also: nearly all actives have a fitted effect of over 45% in size; also: potency is read from the fitted curve at half-maximal effect
How it was run: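 Double-stable HepG2 hepatoma cells (hCAR plus CYP2B6-2.2kb) are treated for 23 h at 37 C with test compounds in 15-point concentration series. PK11195 at 0.75 uM final is co-added. Cell viability is quantified by CellTiter-Fluor.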

[4] = qHTS assay to identify small molecule antagonists of the constitutive androstane receptor (CAR) signaling pathway - cell viability counter screen (AID 1224837); also: nearly all actives have a fitted effect of over 45% in size; also: potency is read from the fitted curve at half-maximal effect
How it was run: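 Read-out: CellTiter-Fluor fluorescence after 23 hr at 37 C/5% CO2. Cells: HepG2 double-stable for hCAR and CYP2B6-2.2kb. Compounds tested at 15 concentrations in the presence of CITCO, final concentration 50 nM.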

[5] = biological target: Nuclear receptor subfamily 1 group I member 3 (Homo sapiens) (UniProt Q14994); experiment: qHTS assay to identify small molecule antagonists of the constitutive androstane receptor (CAR) signaling pathway (AID 1224838);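 also: HepG2 cells stably expressing hCAR with CYP2B6 luciferase reporter stimulated by CITCO; nearly all actives have a fitted effect of over 40% in size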; also: potency is read from the fitted curve at half-maximal effect
Chain of Nuclear receptor subfamily 1 group I member 3 (Homo sapiens) (Q14994 whole entry, looked up): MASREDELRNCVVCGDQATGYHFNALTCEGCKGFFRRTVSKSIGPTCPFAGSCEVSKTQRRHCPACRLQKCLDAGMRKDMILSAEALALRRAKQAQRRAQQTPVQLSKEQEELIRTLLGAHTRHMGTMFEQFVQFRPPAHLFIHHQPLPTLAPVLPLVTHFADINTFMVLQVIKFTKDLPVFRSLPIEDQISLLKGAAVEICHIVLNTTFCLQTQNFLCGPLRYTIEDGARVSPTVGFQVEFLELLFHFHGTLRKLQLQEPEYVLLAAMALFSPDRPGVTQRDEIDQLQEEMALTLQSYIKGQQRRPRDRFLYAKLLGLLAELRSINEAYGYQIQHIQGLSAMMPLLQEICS
How it was run: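 Read-out: ONE-Glo luciferase luminescence after 30 min at room temperature. HepG2-CYP2B6-hCAR double-stable cells, compounds in 15-point titration plus 50 nM CITCO final, 24 h at 37 C/5% CO2.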

[6] = biological target: Nuclear receptor subfamily 1 group I member 3 (Homo sapiens) (UniProt Q14994); experiment: qHTS assay to identify small molecule agonists of the constitutive androstane receptor (CAR) signaling pathway (AID 1224839);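 also: HepG2 cells stably carrying human CAR and a CYP2B6 luciferase reporter; nearly all actives have a fitted effect of over 15% in size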
How it was run: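 Readout: firefly luciferase luminescence via ONE-Glo. System: HepG2 double-stable for hCAR and CYP2B6-2.2kb. Conditions: 15-point compound titration, PK11195 at 0.75 uM final, 24 h incubation.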

[7] = qHTS assay to identify small molecule antagonists of the estrogen related receptor signaling pathway with the pleiotropic PPARgamma coactivator (PGC) from Tox21 10K library - cell viability counter screen (AID 1224840; active = well fitted cell-killing curve with a large enough effect in the repeat runs, not every such curve was filed as active; also: nearly all actives have a fitted effect of over 40% in size; also: potency is read from the fitted curve at half-maximal effect)
How it was run: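 Fluorescence read-out of CellTiter-Fluor viability reagent, added after cells had been exposed to compound in DMSO for 17.5 h at 37 C; 30 min development at 37 C/5% CO2. Cells: PGC/ERR line, 2,000/well.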

[8] = qHTS assay to identify small molecule antagonists of the estrogen related receptor signaling pathway with the pleiotropic PPARgamma coactivator (PGC) from Tox21 10K library (AID 1224841; call rule not given here; also: actives are mostly falling curves and most rising ones were filed inactive; nearly all actives have a fitted effect of over 50% in size; also: potency is read from the fitted curve at half-maximal effect)
How it was run: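 Luminescence read-out (One-Glo luciferase reagent, 30 min at room temperature) from PGC/ERR cells exposed to DMSO-dissolved test compounds for 18 h at 37 C; cells, 2,000 per well, had been preincubated 6 h before compound transfer.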

[9] = qHTS assay to identify small molecule agonists of the estrogen related receptor signaling pathway with the pleiotropic PPARgamma coactivator (PGC) from Tox21 10K library (AID 1224842); also: nearly all actives have a fitted effect of over 15% in size
How it was run: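 PGC/ERR reporter cell line, 2,000 cells per well, incubated 6 h at 37 C before 23 nL compound in DMSO was added. After 18 h at 37 C, One-Glo luminescence read following 30 min at room temperature.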

[10] = biological target: Thyrotropin receptor (Homo sapiens) (UniProt P16473); experiment: qHTS assay to identify small molecule agonists of the thyroid stimulating hormone receptor (TSHR) signaling pathway (AID 1224843; calls by dose curve; also: nearly all actives have a fitted effect of over 45% in size)
Chain of Thyrotropin receptor (Homo sapiens) (P16473 whole entry, looked up): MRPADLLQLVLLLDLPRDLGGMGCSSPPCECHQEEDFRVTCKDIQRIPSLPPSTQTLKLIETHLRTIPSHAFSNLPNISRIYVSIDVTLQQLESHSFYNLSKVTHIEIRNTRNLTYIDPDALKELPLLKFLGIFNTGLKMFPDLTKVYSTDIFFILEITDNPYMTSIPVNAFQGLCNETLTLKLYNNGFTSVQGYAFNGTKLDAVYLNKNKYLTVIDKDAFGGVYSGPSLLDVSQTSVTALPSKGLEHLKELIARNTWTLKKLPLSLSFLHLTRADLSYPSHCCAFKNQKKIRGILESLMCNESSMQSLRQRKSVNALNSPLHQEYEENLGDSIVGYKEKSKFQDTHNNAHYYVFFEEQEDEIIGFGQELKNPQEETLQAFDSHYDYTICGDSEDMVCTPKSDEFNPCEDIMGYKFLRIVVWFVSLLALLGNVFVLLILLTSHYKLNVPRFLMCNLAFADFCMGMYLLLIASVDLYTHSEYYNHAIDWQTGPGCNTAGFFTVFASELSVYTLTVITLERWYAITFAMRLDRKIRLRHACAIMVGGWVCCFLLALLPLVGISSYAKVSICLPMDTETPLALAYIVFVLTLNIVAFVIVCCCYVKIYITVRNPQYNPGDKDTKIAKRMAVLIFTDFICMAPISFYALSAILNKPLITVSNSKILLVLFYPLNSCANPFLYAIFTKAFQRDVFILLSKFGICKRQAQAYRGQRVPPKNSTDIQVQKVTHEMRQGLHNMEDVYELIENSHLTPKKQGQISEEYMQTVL
How it was run: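 Agonist-mode screen: TSHR HEK293 cells received test chemicals for half an hour at room temperature, then HTRF cAMP detection reagents for one hour prior to fluorescence measurement. Each chemical ran as a 15-concentration series, triplicated.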

[11] = qHTS assay to identify small molecule agonists of the hypoxia (HIF-1) signaling pathway - cell viability counter screen (AID 1224844; calls by dose curve; also: nearly all actives have a fitted effect of over 50% in size)
How it was run: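 CellTiter-Glo luminescence read-out, 30 min RT, taken in the same wells as the beta-lactamase HRE reporter assay; HRE-bla ME-180 cells, 0.5% dialyzed FBS, 17 hr compound treatment at 37C, 5% CO2.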

[12] = qHTS assay to identify small molecule agonists of H2AX (AID 1224845; active = well fitted activation curve with a large enough effect in the signal ratio in the repeat runs, not every such curve was filed as active; the % refers to the signal ratio)
How it was run: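 Wild-type CHO-K1 cells, plated overnight, exposed 3hr at 37C to 15 concentrations (0.76% DMSO final). Lysed, then HTRF anti-pH2AX (S139) cryptate and anti-H2AX-d2 antibodies, 24 hr room temperature; 665/620 nm emission read.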

[13] = qHTS assay to identify small molecule agonists of the hypoxia (HIF-1) signaling pathway (AID 1224846; active = well fitted activation curve with a large enough effect in the signal ratio in the repeat runs, not every such curve was filed as active; the % refers to the signal ratio)
How it was run: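 Beta-lactamase FRET read-out (CCF4-AM substrate) from ME-180 cells carrying an HRE-driven bla reporter, after 17 hrs compound exposure at 37C/5% CO2. Cells were seeded at 2,000 per well in 0.5% dialyzed FBS medium and preincubated 5 hrs.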

[14] = qHTS assay to identify small molecule antagonists of the estrogen related receptor (ERR) signaling pathway from Tox21 library (AID 1224848); also: nearly all actives have a fitted effect of over 50% in size; also: potency is read from the fitted curve at half-maximal effect
How it was run: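 Quantitative high-throughput format: ERR reporter cells (2,000/well) pre-incubated 6 h, treated 18 h at 37 C with compounds in DMSO alongside positive and negative controls, then read by ONE-Glo luminescence.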

[15] = qHTS assay to identify small molecule agonists of the estrogen related receptor (ERR) signaling pathway from Tox21 library (AID 1224849; calls by dose curve; also: nearly all actives have a fitted effect of over 15% in size); conditions: ERR reporter cell line, ONE-Glo luciferase, 18 h
How it was run: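 Luminescence readout (ONE-Glo, 30 min RT) after 18 h compound exposure at 37 C of NTP-supplied ERR reporter cells; cells were plated 6 h before compound addition by pin tool.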

[16] = A CellTox Green Cytotoxicity Assay to monitor cytotoxicity in HEK293 cells - 0 hour (AID 1224869); also: nearly all actives have a fitted effect of over 50% in size
How it was run: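 Read-out: fluorescence of a cell-impermeant cyanine dye staining DNA of dead cells, proportional to cytotoxicity. HEK293, 600 cells/well with reagent, compound (23 nL DMSO) added after 5 h; reads at 0, 8, 16, 24, 32, 40 h.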

[17] = qHTS RealTime-Glo MT Cell Viability Assay in HepG2 cells - 40 hour (AID 1224870); also: nearly all actives have a fitted effect of over 50% in size
How it was run: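 HepG2 cells (600/well) mixed with RealTime-Glo MT reagent, settled 5 h at 37 C/5% CO2 before compound addition. Nonlytic NanoLuc luminescence from viable-cell prosubstrate reduction read repeatedly during 40 h treatment at 37 C.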

[18] = qHTS RealTime-Glo MT Cell Viability Assay in HepG2 cells - 24 hour (AID 1224867); also: nearly all actives have a fitted effect of over 50% in size
How it was run: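 Compound treatment began 5 h after plating HepG2 cells (600/well) with NanoLuc luciferase and prosubstrate. Plates stayed at 37 C for 40 h; luminescence was captured at six time points, 0 h through 40 h.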

[19] = qHTS RealTime-Glo MT Cell Viability Assay in HEK293 cells - 32 hour (AID 1224868); also: nearly all actives have a fitted effect of over 50% in size; also: potency is read from the fitted curve at half-maximal effect
How it was run: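 Quantitative high-throughput screen of the Tox21 10K library in HEK293: cells and RealTime-Glo reagents plated together, compound added at 5 h, luminescence monitored through 40 h at 37 C.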

[20] = qHTS assay to identify small molecule agonists of H2AX - cell viability counter screen (AID 1224847; calls by dose curve; also: nearly all actives have a fitted effect of over 30% in size; also: potency is read from the fitted curve at half-maximal effect)
How it was run: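 For this counter screen, overnight-attached CHO-K1 cells received test compounds (15 concentrations, 0.76% DMSO final); 3 hr later at 37C, CellTiter-Glo reagent was added and luminescence recorded after 30 min at room temperature.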

Compound: CCCCOCCOC(=O)c1ccccc1C(=O)OCCOCCCC
- Potency [1]: inactive
- Potency [2]: inactive
- Potency [3]: inactive
- Potency [4]: inactive
- Potency [5]: inactive
- Potency [6]: inactive
- Potency [7]: inactive
- Potency [8]: 16.9 µM (active) and inactive
- Potency [9]: inactive
- Potency [10]: inactive
- Potency [11]: inactive
- Potency [12]: inactive
- Potency [13]: inactive
- Potency [14]: 26.7 µM (active) and 30.6 µM (active)
- activity change, positive = activation ([15]; at 92.4 µM (top of the series)): -34.9% (inactive) and -38.2% (inactive)
- Potency [16]: inactive
- Potency [17]: inactive

Compound: CC(C)(C)c1ccccc1
- Potency [1]: inactive
- Potency [2]: inactive
- Potency [3]: inactive
- Potency [4]: inactive
- Potency [5]: inactive
- Potency [6]: inactive
- Potency [7]: inactive
- Potency [8]: inactive
- Potency [9]: inactive
- Potency [10]: inactive
- Potency [12]: inactive
- Potency [13]: inactive
- Potency [14]: inactive
- activity change, positive = activation ([15]; at 92.4 µM (top of the series)): 0.862% (inactive)
- Potency [18]: inactive
- Potency [19]: inactive
- Potency [16]: inactive
- Potency [17]: inactive

Compound: O=C(O)c1cc(Cl)cc(Cl)c1
- Potency [1]: inactive
- Potency [2]: inactive
- Potency [3]: inactive
- Potency [4]: inactive
- Potency [5]: inactive
- Potency [6]: inactive
- Potency [7]: inactive
- Potency [8]: inactive
- Potency [9]: inactive
- Potency [10]: inactive
- Potency [12]: inactive
- Potency [13]: inactive
- Potency [14]: inactive
- activity change, positive = activation ([15]; at 92.4 µM (top of the series)): -3.61% (inactive)
- Potency [19]: inactive
- Potency [16]: inactive
- Potency [17]: inactive

Compound: CCCC(=O)c1ccccc1
- Potency [1]: inactive
- Potency [2]: inactive
- Potency [3]: inactive
- Potency [4]: inactive
- Potency [5]: inactive
- Potency [6]: inactive
- Potency [7]: inactive
- Potency [8]: inactive
- Potency [9]: inactive
- Potency [10]: inactive
- Potency [11]: inactive
- Potency [12]: inactive
- Potency [13]: inactive
- Potency [20]: inactive
- Potency [14]: inactive
- activity change, positive = activation ([15]; at 92.4 µM (top of the series)): 1.85% (inactive)
- Potency [18]: inactive
- Potency [19]: inactive
- Potency [16]: inactive
- Potency [17]: inactive

Compound: C=CC(=O)OCCCCCCCC
- Potency [1]: inactive
- Potency [2]: inactive
- Potency [3]: inactive
- Potency [4]: inactive
- Potency [5]: inactive
- Potency [6]: inactive
- Potency [7]: inactive
- Potency [8]: 13.7 µM (active)
- Potency [9]: inactive
- Potency [10]: inactive
- Potency [12]: inactive
- Potency [13]: inactive
- Potency [20]: inactive
- Potency [14]: inactive
- activity change, positive = activation ([15]; at 92.4 µM (top of the series)): 2.1% (inactive)
- Potency [18]: inactive
- Potency [19]: inactive
- Potency [16]: inactive
- Potency [17]: inactive

Compound: Cc1c(O)cccc1C(=O)N[C@@H](CSc1ccccc1)[C@H](O)CN1C[C@H]2CCCC[C@H]2C[C@H]1C(=O)NC(C)(C)C
- Potency [1]: 8.41 µM (active) and 11.9 µM (active)
- Potency [2]: inactive
- Potency [3]: 26.6 µM (active) and 23.7 µM (active)
- Potency [4]: 26.6 µM (active) and 11.9 µM (active)
- Potency [5]: 59.5 µM (active) and 26.6 µM (active)
- Potency [6]: inactive
- Potency [7]: 9.43 µM (active)
- Potency [9]: inactive
- Potency [10]: inactive
- Potency [12]: inactive
- Potency [20]: 49.2 µM (active)
- Potency [14]: 15 µM (active) and 18.8 µM (active)
- activity change, positive = activation ([15]; at 42.5 µM (top of the series)): -54.6% (inactive)
- activity change, positive = activation ([15]; at 92.4 µM (top of the series)): -64.1% (inactive)
- Potency [19]: 19 µM (active)
- Potency [16]: inactive
